From PubChem
An excerpt weighted towards active compounds, which were near 2.4% of everything screened.
Cruzain inh Det: qHTS Assay for Promiscuous and Specific Inhibitors of Cruzain (with detergent); Cruzipain (Trypanosoma cruzi), P25779; purified cruzain, Z-FR-AMC fluorescence, 0.01% Triton; Potency, µM, inactives show max response, negative = inhibition, hits mostly inhibitors; 200,000 tested, 0.43% active; AID 1478, 2009;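 further: plate controls were neutral wells for no effect and buffer without enzyme for full effect; nearly all actives have a fitted effect of over 40% in size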
Target sequence (P25779 123-467 limits assumed): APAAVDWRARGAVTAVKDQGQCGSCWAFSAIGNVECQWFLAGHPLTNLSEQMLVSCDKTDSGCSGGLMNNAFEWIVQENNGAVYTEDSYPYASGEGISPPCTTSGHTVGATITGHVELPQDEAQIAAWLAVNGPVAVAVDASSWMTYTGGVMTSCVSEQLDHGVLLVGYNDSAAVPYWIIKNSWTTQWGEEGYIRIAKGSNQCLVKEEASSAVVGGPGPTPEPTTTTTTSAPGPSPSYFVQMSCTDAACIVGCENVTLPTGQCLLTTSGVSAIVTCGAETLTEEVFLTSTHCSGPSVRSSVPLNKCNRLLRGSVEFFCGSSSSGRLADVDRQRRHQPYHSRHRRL
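Compounds were screened in titration against cruzain (1.5 nM) with 0.01% Triton X-100 to counter colloidal aggregation. Activity was the AMC fluorescence increase over 60 s after adding 2 uM Z-FR-AMC at pH 5.5.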
Cruzain noTriton: qHTS Assay for Promiscuous and Specific Inhibitors of Cruzain (without detergent) | Cruzipain (Trypanosoma cruzi), P25779 | purified cruzain, Z-FR-AMC fluorescence, no detergent | Potency, µM, without a hit: max response, negative = inhibition, actives largely listed as inhibitors | 200,000 tested, 2.3% active | AID 1476, 2009;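 further: plate controls were enzyme without inhibitor for no effect and buffer without enzyme for full effect; nearly all actives have a fitted effect of over 40% in size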
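Purified cruzain at 1.5 nM, pre-incubated 15 min with compound at room temperature in 100 mM sodium acetate pH 5.5, 5 mM DTT, 0.00005% Triton X-100. Reaction started with 2 uM Z-FR-AMC; AMC fluorescence increase over 60 s gives rate.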
* hit, by the source's call; ? = inconclusive; ! = not active in a repeat. The call rests on the fitted dose curve; in most records, active means well fitted curve in the direction sought with a large enough effect; inconclusive means small, poorly fitted or top-dose-only effect, or another doubt; inactive means no such curve, though single readings can be large; an effect the other way counts as inactive or inconclusive. Potency means the concentration at half of the fitted maximal effect.

SMILES | Cruzain inh Det | Cruzain noTriton
COc1cccc(NC(=O)/C(C#N)=C\c2cn(Cc3ccc(Cl)cc3)c3ccccc23)c1 | -3% | 10µM*
COc1ccc(NC(=O)c2ccc3c(c2)c(C)c(C)n3Cc2ccc(F)cc2)c(OC)c1 | -1% | ?
O=C(c1ccco1)c1cc2c(ccc3ccccc32)oc1=O | 4% | -4%
COc1ccc2c(c1)c(CC(=O)Nc1ccccc1OC)c(C)n2C(=O)c1ccc(Cl)cc1 | -6% | 16µM*
CCCCc1nn2c(=O)cc(COC(=O)C(C)Oc3ccccc3)nc2s1 (stereo not drawn) | -3% | 4%
COCCCn1c(=N)c(C(=O)NC2CCCC2)cc2c(=O)n3cccc(C)c3nc21 | -10% | ?
O=C(CSc1ncnc2sc3c(c12)CCCC3)N1CCC(c2noc3ccc(F)cc23)CC1 | 3% | 16µM*
CC(C)(C)[C@]1(O)C[C@@H]2OC(=O)CC23C(=O)O[C@@H]2OC(=O)[C@H](O)C231 (stereo partly drawn) | -2% | 0%
Cc1ccc2c(c1)-c1c(ssc1=S)C(C)(C)N2C(=O)CSC1=NCCS1 | -3% | ?
Cc1ccc(-n2cc3c(c2-c2ccccc2Br)c(=O)n(C)c(=O)n3C)cc1N | -3% | -5%
CCc1ccc(OCC(=O)N(Cc2ccc(C)cc2)Cc2ccco2)cc1 | -12% | -10%
COc1ccc(NC(=O)C2(c3ccc(NC(=O)c4ccc(C)cc4)cc3)CCCC2)cc1 | 2% | 6.3µM*
Cc1ccccc1NC(=O)c1sc2nc3c(c(-c4ccco4)c2c1N)CCC3 | -4% | -27%
CCCn1c(CCC(=O)Nc2ccc(C)c(Cl)c2)nc2cccnc21 | -6% | -4%
COc1ccc(Nc2oc(-c3ccc(COc4ccccc4)o3)nc2C#N)cc1 | 2% | ?
Cc1ccccc1C(=O)Oc1cc(-c2ccc3c(c2)OCO3)cc(=O)c2c(C)oc(C)c12 | -9% | 20µM*
COc1ccc2cc(C(=O)NCc3ccc4c(c3)CCN4C(=O)c3ccc(C)cc3)[nH]c2c1 | -2% | 13µM*
Cn1c(=O)oc2cc(S(=O)(=O)NC(Cc3ccccc3)C(=O)NCc3ccccc3Cl)ccc21 (stereo not drawn) | 3% | ?
CCc1cccc(C)c1NC(=O)CSc1nc(-c2ccccc2F)nc2nc[nH]c12 | -4% | ?
Cc1noc(C)c1-c1nccc(N(C)C)n1 | -2% | -4%
COc1cc(Cl)c(S(=O)(=O)N2CCN(c3c(C)cccc3C)CC2)cc1Cl | -3% | 20µM*
O=C(CO/N=C/c1cccc([N+](=O)[O-])c1)NC1CCCCCC1 | -1% | 4%
Cc1cc2c(C(C)C)c(O)c(O)c(C=O)c2c(O)c1-c1c(C)cc2c(C(C)C)c(O)c(O)c(C=O)c2c1O | 25µM*! | ?
Cc1c(Cl)cccc1NC(=O)c1ncn(-c2ccccc2)n1 | 1% | -3%
COc1ccc(CNC(=O)c2cnc3sc(N4CCC(C)CC4)nn3c2=O)c(OC)c1 | 3% | 2%
SMILES | Cruzain inh Det | Cruzain noTriton
Cc1ccc(/C=N/Nc2nc3ccccc3[nH]2)s1 | -17% | -24%
CCOc1ccc(-c2nnn(CC(=O)NCCc3c[nH]c4ccccc34)n2)cc1 | -8% | -17%
COc1ccc(C2C(C#N)=C(N)N(c3cccnc3)C3=C2C(=O)CCC3)cc1Cn1cc([N+](=O)[O-])cn1 (stereo not drawn) | -3% | -12%
Cc1csc(NC(=O)CCn2c(=O)oc3ccccc32)n1 | -1% | -7%
O=C(NCc1ccccc1)N1CCc2c(sc3c2CCCC3)C1c1ccccc1 (stereo not drawn) | -2% | ?
Cc1ccc(-c2nc(-c3cc4cccc(OCc5cccc(F)c5)c4oc3=O)no2)cc1 | -7% | -3%
CCSc1nc2n(n1)C(c1ccc(CC)cc1)C(C(=O)Nc1ccccc1OC)=C(C)N2 (stereo not drawn) | 2% | 12%
CCCCN(C)CCCNC(=O)c1ccc2nc(N3CCCCC3)sc2c1 | -2% | -15%
C/C(CC(=O)Nc1cccc(Cl)c1)=N\NC(=O)Cc1ccc(Cl)cc1 | -8% | 0%
CCOC(=O)C(Cc1ccccc1)C(=O)Nc1ccccc1C (stereo not drawn) | 2% | 4%
Cn1cccc1C(=O)N1CCC[C@@]2(CCN(C(=O)Nc3cccc(C#N)c3)C2)C1 | -5% | 0%
[N-]=[N+]=[N-] | -2% | -2%
COc1cc2c(cc1NC(=O)CSc1nc3ccccc3[nH]1)oc1ccccc12 | 6% | 25µM*
COc1ccc2nc(NC(=O)C3CCCN(S(=O)(=O)c4cccs4)C3)sc2c1 (stereo not drawn) | -2% | 25µM*
CCOC(=O)Cn1c(=NC(=O)c2sc3ccccc3c2Cl)sc2cc(S(N)(=O)=O)ccc21 | -7% | 7.9µM*
Cc1nnc(N/N=C\c2ccc(-c3ccccc3[N+](=O)[O-])o2)n1N | 14µM* | 13µM*
Cc1nc(NC(=O)c2ccc([N+](=O)[O-])cc2Cl)sc1C(=O)N(C)C | 16µM* | -14%
COc1ccc(OC)c(-c2cnc(OC(C)(C)C)nc2OC(C)(C)C)c1 | -7% | -4%
N#C/C(=C\c1cn(-c2ccccc2)nc1-c1cc2ccccc2o1)c1nc2ccccc2[nH]1 | -3% | 7.9µM*
